Laboratory results reported in PubChem BioAssay (NCATS).
Values joined by “and” are separate entries in the source; they are usually repeats but may differ in a detail not shown here. Equal values may be shown once. Results filed as inconclusive are left out. Active and inactive are the calls of the source. Calls follow the shape of the dose curve; as a rule, active = well fitted curve in the direction sought with a large enough effect; inconclusive = small, poorly fitted or top-dose-only effect, or another doubt; inactive = no such curve, though single readings can be large; an effect the other way counts as inactive or inconclusive.

What was measured:
[1] = qHTS assay for measurement of the activity of small molecule inhibitors on Zika virus induced Caspase-3 activity in human iPSC derived neural progenitor cells (hNPCs) (AID 1224857); also: nearly all actives have a fitted effect of over 65% in size
Outline: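 Human iPSC-derived neural progenitor cells pretreated 1 hr with compounds, then infected with Zika virus (2 FFU/cell) for 6 hours at 37 C. Caspase-3/7 measured by Caspase-Glo luminescence; % inhibition calculated from induction scaled to uninfected (0%) and infected (100%) wells.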

[2] = qHTS assay for measurement of the activity of small molecule inhibitors on Zika virus induced Caspase-3 activity in human astrocytoma cells (AID 1224859)
Outline: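 SNB-19 astrocytoma cells, 250/well, pretreated 1 h with compounds, then Zika virus at 2 FFU/cell for 6 h at 37 C; Caspase-Glo 3/7 luminescence after 30 min; percent inhibition normalised to uninfected and infected controls.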

[3] = qHTS Screen of the MIPE 4.0 Collection Against Ewings Sarcoma (RDES) (AID 1259252); also: nearly all actives have a fitted effect of over 35% in size; also: potency is read from the fitted curve at half-maximal effect
Outline: (§1)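 Dose series incubated 48 h with cells in RPMI plus 5% FBS, glutamine and penicillin/streptomycin; cell viability then quantified via CellTiter-Glo.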

[4] = qHTS Screen of the MIPE 4.0 Collection Against Ewings Sarcoma (TC71) (AID 1259253); also: nearly all actives have a fitted effect of over 40% in size; also: potency is read from the fitted curve at half-maximal effect
Outline: as §1

[5] = qHTS Screen of the MIPE 4.0 Collection Against Ewings Sarcoma (EW8) (AID 1259255); also: nearly all actives have a fitted effect of over 35% in size; also: potency is read from the fitted curve at half-maximal effect
Outline: as §1

[6] = qHTS assay to identify small molecule inhibitors of chordoma cells - UCH-2 (AID 1259356); also: series mostly up to about 46 µM
[7] = P-glycoprotein substrates identified in KB-8-5-11 adenocarcinoma cell line, qHTS therapeutic library screen (AID 1346987); also: nearly all actives have a fitted effect of over 65% in size; also: potency is read from the fitted curve at half-maximal effect
Outline: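 Steps: plate 500 KB-8-5-11 cells/well in DMEM + 10% FCS (colchicine removed); pin compounds in dose-response; incubate 72 h, 37 degree C, 5% CO2; add CellTiter-Glo, 5 min; read luminescence.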

[8] = NS1 protein of Zika virus - qHTS assay to identify small molecule inhibitors in human HEK 293 cells (AID 1347053); also: nearly all actives have a fitted effect of over 55% in size; also: potency is read from the fitted curve at half-maximal effect
Outline: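 HEK 293; 20 h pre-culture, 37 C/5% CO2; cpd 1 h pre-infection; ZIKV MR766, MOI = 0.5, 24 h, 37 C; TR-FRET NS1 readout (two anti-NS1 Abs); norm. to no-virus vs infected.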

[9] = Identifying Small Molecule Inhibitors of Pancreatic Cancer Stem Cells (SN12C, Adherent) (AID 1259358);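 also: cell survival measured after 48 h of compound exposure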; also: potency is read from the fitted curve at half-maximal effect
Outline: (§2)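 Endpoint: ATP-based luminescence, 48 h drug exposure. Bortezomib at 9.2 uM final as full-kill control; DMSO vehicle as negative control; activity normalized between vehicle and cell-free wells.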

[10] = qHTS Screen of the MIPE 4.0 Collection Against Ewings Sarcoma (TC32) (AID 1259256); also: nearly all actives have a fitted effect of over 45% in size; also: potency is read from the fitted curve at half-maximal effect
Outline: as §1

[11] = Identifying Small Molecule Inhibitors of Pancreatic Cancer Stem Cells (A278, Adherent) (AID 1259361);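 also: viability read after 48 h compound exposure; nearly all actives have a fitted effect of over 35% in size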
Outline: as §2

[12] = Identifying Small Molecule Inhibitors of Pancreatic Cancer Stem Cells (SN12C, Spheroid) (AID 1259360); settings: Potency: SN12C spheroid viability; also: potency is read from the fitted curve at half-maximal effect
Outline: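 Monolayer and spheroid cultures are compared. Spheroids form over 14 days in stem cell medium on hydrogel-coated low-attachment plates, then are exposed to compound for 48 h before CellTiter-Glo luminescence.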

[13] = P-glycoprotein substrates identified in KB-3-1 adenocarcinoma cell line, qHTS therapeutic library screen (AID 1346986); also: nearly all actives have a fitted effect of over 60% in size;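 also: potency is read from the fitted curve at half-maximal effect; potency is for cytotoxicity meaning loss of cell viability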
Outline: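 KB-3-1 parental and colchicine-selected P-gp-overexpressing KB-8-5-11 cells (colchicine omitted during assay), 500 cells/well, dosed in dose-response for 72 h at 37 °C; CellTiter-Glo luminescence. Cytotoxic: curve class -1.1 to -2.4, max response >50%, AC50 < 10 uM.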

[14] = Identifying Small Molecule Inhibitors of Pancreatic Cancer Stem Cells (Panc1, Adherent) (AID 1259362); settings: Potency: viability; also: potency is read from the fitted curve at half-maximal effect
Outline: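 After a 4 h attachment period, compounds were pinned into wells and cultures held 48 h under standard incubator conditions. Viability was then measured as CellTiter-Glo luminescence following 10 min at room temperature.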

CC[C@H]1CN2CCc3cc(OC)c(OC)cc3[C@H]2C[C@@H]1C[C@@H]1NCCc2cc(OC)c(OC)cc21
inactive: Potency [1] | Potency [2] | outcome [6]
active: Potency [3] 0.0935 µM | Potency [4] 0.059 µM | Potency [5] 0.0662 µM | Potency [7] 1.18 µM | Potency [8] 0.118 µM

CCc1c2c(nc3ccc(O)cc13)-c1cc3c(c(=O)n1C2)COC(=O)[C@]3(O)CC
inactive: Potency [1] | Potency [2]
active: Potency [3] 0.0021 µM | Potency [4] 0.0023 µM | Potency [5] 0.0021 µM | Potency [7] 0.231 µM | Potency [8] 0.0037 µM

NC(=O)c1c(OCc2c(F)cc(Br)cc2F)nsc1NC(=O)NCCCCN1CCCC1
inactive: Potency [1] | Potency [2] | Potency [8]
active: Potency [3] 16.6 µM | Potency [4] 18.7 µM | Potency [5] 9.35 µM | Potency [9] 5.26 µM | Potency [7] 18.4 µM

COc1cc(C(=O)NS(=O)(=O)c2ccccc2C)ccc1Cc1cn(C)c2ccc(NC(=O)OC3CCCC3)cc12
active: Potency [4] 23.5 µM | Potency [5] 16.6 µM | Potency [10] 18.7 µM
inactive: Potency [1] | Potency [2] | outcome [6] | Potency [7] | Potency [8]

Cn1cncc1[C@@](N)(c1ccc(Cl)cc1)c1ccc2c(c1)c(-c1cccc(Cl)c1)cc(=O)n2C
inactive: Potency [1] | Potency [2]
active: Potency [4] 4.69 µM | Potency [5] 5.26 µM | Potency [10] 5.9 µM | IC50 (viability decrease) [11] 23.5 µM | Potency [7] 3.72 µM

CC(=O)SC[C@@H](C)C(=O)N1CCC[C@H]1C(=O)N[C@@H](Cc1ccccc1)C(=O)O
inactive: Potency [1] | Potency [2] | Potency [4] | Potency [5] | Potency [10] | Potency [9] | Potency [12] | Potency [7] | Potency [8]

Fc1cc(-c2cccc3ncc(-c4cnn(C5CCNCC5)c4)nc23)cc(F)c1CN1CCOCC1
inactive: Potency [1] | Potency [2]
active: Potency [4] 20.9 µM | Potency [5] 20.9 µM | Potency [10] 18.7 µM | Potency [9] 23.5 µM | IC50 (viability decrease) [11] 20.9 µM | Potency [7] 20.9 µM and 20.6 µM | Potency [8] 20.9 µM

CS(=O)(=O)N1CCN(Cc2cc3nc(-c4cccc5[nH]ncc45)nc(N4CCOCC4)c3s2)CC1
inactive: Potency [1] | Potency [2]
active: Potency [4] 5.9 µM | Potency [5] 1.66 µM | Potency [10] 0.418 µM | Potency [9] 0.296 µM | IC50 (viability decrease) [11] 0.372 µM | Potency [7] 2.91 µM | Potency [8] 4.69 µM

c1cc(-c2cnn3cc(-c4ccc(OCCN5CCCCC5)cc4)cnc23)ccn1
inactive: Potency [1] | Potency [2] | Potency [12]
active: Potency [4] 14.8 µM | Potency [5] 18.7 µM | Potency [10] 20.9 µM | IC50 (viability decrease) [11] 26.4 µM | Potency [13] 6.51 µM | Potency [7] 2.35 µM and 10.3 µM

CN1CCC(CNc2ccc3ncc(-c4cccc(OC(F)(F)F)c4)n3n2)CC1
inactive: Potency [1] | Potency [2]
active: Potency [4] 16.6 µM | Potency [5] 10.5 µM | Potency [10] 13.2 µM | Potency [9] 20.9 µM | Potency [12] 23.5 µM | IC50 (viability decrease) [11] 18.7 µM | Potency [13] 20.6 µM | Potency [7] 13.2 µM and 18.4 µM | Potency [8] 16.6 µM

CC[C@@]1(O)C(=O)OCc2c1cc1n(c2=O)Cc2cc3cc(O)ccc3nc2-1
active: Potency [4] 0.0118 µM | Potency [5] 0.0132 µM | Potency [10] 0.0033 µM | Potency [7] 1.16 µM and 1.05 µM | Potency [8] 0.0332 µM
inactive: Potency [1] | Potency [2]

CCC1=C[C@@H]2CN(C1)Cc1c([nH]c3ccccc13)[C@@](C(=O)OC)(c1cc3c(cc1OC)N(C)[C@@H]1[C@@](O)(C(=O)OC)[C@H](OC(C)=O)[C@]4(CC)C=CCN5CC[C@]31[C@@H]54)C2
active: Potency [3] 0.0148 µM | Potency [4] 0.166 µM | Potency [5] 0.0066 µM | Potency [8] 4.18 µM
inactive: Potency [2] | Potency [10] | outcome [6]

C=C1C(=CC=C2CCCC3(C)[C@@H]([C@H](C)C=CC=CC(O)(CC)CC)CC[C@@H]23)C[C@@H](O)C[C@@H]1O (some centres undefined)
active: Potency [4] 18.7 µM | Potency [5] 23.5 µM | Potency [10] 20.9 µM | Potency [12] 18.7 µM
inactive: Potency [1] | Potency [2] | Potency [13] | Potency [7] | Potency [8]

C=C1C(=CC=C2CCC[C@]3(C)[C@@H]([C@H](C)C=C[C@H](C)C(C)C)CC[C@@H]23)C[C@@H](O)C[C@@H]1O
inactive: Potency [1] | Potency [2] | Potency [12] | Potency [13] | Potency [7] | Potency [8]
active: Potency [4] 0.743 µM | Potency [5] 2.35 µM | Potency [10] 0.833 µM | Potency [14] 26.4 µM

Nc1ccc(S(=O)(=O)Nc2ncccn2)cc1
inactive: Potency [2] | Potency [3] | Potency [4] | Potency [5] | Potency [10] | outcome [6] | Potency [8]

O=C(Nc1cn[nH]c1-c1nc2ccc(CN3CCOCC3)cc2[nH]1)NC1CC1
active: Potency [4] 7.43 µM | Potency [5] 0.0332 µM | Potency [10] 0.0662 µM | Potency [13] 1.16 µM | Potency [8] 9.35 µM
inactive: Potency [1] | Potency [7]

Nc1ccn([C@@H]2O[C@H](CO)[C@H](O)C2(F)F)c(=O)n1
inactive: Potency [2] | outcome [6]
active: Potency [3] 0.0526 µM | Potency [4] 0.0418 µM | Potency [5] 0.0166 µM | Potency [10] 0.0187 µM | Potency [8] 0.743 µM
